Among the data in PubChem BioAssay (NCI) are growth values, retold here.

Molecules are shown by their SMILES. “And” between values parts separate entries of the source, which are not always exact repeats. Identical values can stand only once. The panel holds about 83,000 compounds, 20% with a hit somewhere; the sample as a whole holds those more often.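 Testing used 96-well plates and a 48-hour single-concentration exposure. Example: -40 means 40% of the starting cells died.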 The source made the active and inactive calls. How the source made its calls: active means growth percent below 10; inactive means the rest.

In the test the test system is HL-60(TB) leukemia. Briefly: NCI-60 one-dose screen, 48 h (100 = growth as untreated, 0 = no growth, -100 = all killed). As to conditions: 10 µM unless noted.
Take `CCCCCCCCCCCCCCCCC(Br)C(=O)O` (stereo not given): the growth is 111% (inactive). Then `Fc1ccc2[nH]cc(-c3nonc3-c3c[nH]c4ccc(Br)cc34)c2c1`, with 34.5% (inactive). Turning to `Cc1cnc(C(=O)NNc2nc3sc4c(c3c(=O)n2C)C(C)CCC4)cn1` (stereo not given), the growth was -32.3% (active).

Consider `O=C(N/N=C/c1ccccc1)N/N=C/c1ccccc1`, for which the growth is 95.3% (inactive) and 98.4% (inactive). Then `COc1cc(-c2cc3ncccc3c3[nH]c(=O)c4cccnc4c23)cc(OC)c1OC`, with -7.16% (active). Then `Cn1cc(-c2noc(-c3cn(C)c4ncc(F)cc34)n2)c2ccccc21`, with 85.5% (inactive). Then `O=C(Cn1ccc2ccccc21)Nc1ccc(-c2nc3ccccc3s2)cc1`, with 99.9% (inactive); and `C/C=C/C(=O)OCCCCCCCCCCCC`, with 85.2% (inactive). `O=[N+]([O-])c1ccccc1/C=N\Nc1ccccc1`: the growth was 82.5% (inactive) and 87.4% (inactive). The value for `N#CC1C(=O)c2ccccc2C1c1ccccc1` (stereo not given) was 108% (inactive) and 103% (inactive); that for `CCc1ncnc2c1ccn2C(C)c1ccc(OC)c(F)c1` (stereo not given) was 31.7% (inactive); that for `Clc1ccc(NC(Nc2ccc(Cl)cc2)C(Cl)(Cl)Cl)cc1` was 93.3% (inactive) and 83.6% (inactive).

Turning to `O=C1C=Cc2ncccc2C1=O`, the growth was 57.7% (inactive). Then `C/C(Cc1ccc(Cl)cc1)=C(/c1ccc(Cl)cc1)c1ccc(OCCN(C)C)cc1`, with -10.1% (active). The value for `O=C(O)c1cc(=O)[nH]c(=O)[nH]1` was 109% (inactive) and 106% (inactive); that for `Oc1c(Cl)cc(Cl)c2ccc(Cn3cc(-c4ccc(C(F)(F)F)cc4)nn3)nc12` was -24.9% (active). Then `O=C(NCCCl)c1cc(Cl)cc(Cl)c1`, with 95.5% (inactive); and `CCN(CC)CCSc1nc(-c2ccccc2)c(C#N)c(=O)[nH]1`, with 114% (inactive).

As for `CN1[C@@H]2CC[C@H]1/C(=C\c1ccccc1)C(=O)/C2=C/c1ccccc1`, the growth is 37% (inactive).

For `CN1CCN(c2nc(NCCCCNc3ccnc4cc(Cl)ccc34)c3ccccc3n2)CC1`, the growth is 28.6% (inactive). Then `C=C(C)[C@@H]1CCC=C2CC[C@]3(C)[C@H](CC[C@@H]4[C@@]5(C)CCCNC(C)(C)[C@@H]5CC[C@]43C)[C@H]21`, with 27.7% (inactive); and `COc1ccc(/C=N/C2=C(C#N)C(c3cccc(Cl)c3)c3c(ccc4ccccc34)O2)cc1` (stereo not given), with -18.6% (active); and `Cc1ccc(/C=C2\SC(=S)N(CC(=O)NCCCN3CCOCC3)C2=O)cc1`, with 99.4% (inactive).

`CN1CCN(c2ccc3nc(-c4ccc(OCCCCN5CCN(CCCCN6C(=O)c7cccc8cccc(c78)C6=O)CC5)cc4)[nH]c3c2)CC1`: the growth was 16.6% (inactive). The value for `O=C1/C(=C/c2ccc(Cl)cc2)COc2ccc(O)c(O)c21` was -11.7% (active). In the case of `O=S(=O)(Nc1ccc(-c2nc(-c3cccc(OCCN4CCOCC4)c3)c(-c3ccnc(Br)c3)[nH]2)cc1)c1ccccc1`, the growth was -2.01% (active). Then `O=C(Nc1cccc(Cl)c1)c1cc([N+](=O)[O-])ccc1O`, with 44.4% (inactive); and `Cc1cc(C)c2c(c1)N(C)c1ncnc(-n3cnc4cc(C)ccc43)c1CC2C` (stereo not given), with 11.1% (inactive). The value for `CCOc1ccc(/C=N\N2CCCCCC2)cc1OCC` was 92.7% (inactive); that for `CCOC(=O)N/N=C/c1ccc(OC)c(OC)c1` was 108% (inactive); that for `CCN1C[C@@H](C)n2c(c(O)c3c(=O)n(Cc4ccc(F)c(Cl)c4)nc(C(=O)NC)c32)C1=O` was 36.7% (inactive). The value for `Cc1cc(Cl)nc(N(CCCNc2ccnc3cc(Cl)ccc23)Cc2cccs2)n1` was -41.4% (active); that for `CC[C@]12C=CCN3CC[C@@]4(c5cc(NC(=O)CCC(=O)O[C@H]6CC[C@H]7[C@@H]8CCC9=CC(=O)CC[C@@H]9[C@H]8CC[C@]67C)c(OC)cc5N(C)[C@H]4[C@@](O)(C(=O)OC)[C@@H]1OC(C)=O)[C@@H]32` was 62.5% (inactive); that for `N#Cc1cnn2c(-c3ccc(Cl)cc3)nc(NC3CC3)nc12` was 98.2% (inactive). For `O=C(c1ccccc1)[C@H]1[C@@H]2CCCN2[C@]2(C(=O)Nc3ccc(F)cc32)[C@]12C(=O)Nc1ccccc12`, the growth is 68.3% (inactive).

Turning to `CN(C)CCNc1cc(-c2ccccc2)nc2ccccc12`, the growth was -17.7% (active). The value for `CCC(=C(c1ccc(OCCN2CCCCC2)cc1)c1ccc(OCCN2CCCCC2)cc1)c1ccc(Cl)cc1` was -62.4% (active). As for `COc1ccc2nc(Cl)cc(C)c2c1`, the growth was 89.3% (inactive) and 9.88% (active). Then `O=C1CCC(NC(=S)Nc2ccccc2)N1` (stereo not given), with 99.2% (inactive); and `CCN(CC)c1ccc2[nH]c3c(C(N)=O)cc(=O)c(=O)c=3oc2c1`, with -25.1% (active).
